Assay outcomes from PubChem BioAssay.
TDP1 cell CPT: qHTS for Inhibitors of human tyrosyl-DNA phosphodiesterase 1 (TDP1): qHTS in cells in presence of CPT; Potency, µM (titrated, usually from 46.2 µM), inactives show at the highest dose activity change, negative = growth inhibition, hits mostly inhibitors; chicken DT40 Tdp1-/-;hTDP1 cells + 20 nM CPT, ATP luminescence, 48 h; 420,000 compounds, 12% hits; further: potency means the concentration at half of the fitted maximal effect; nearly all actives have a fitted effect of over 55% in size
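Chicken DT40 Tdp1-/- cells stably complemented with human TDP1 were seeded at 400 cells/well in medium containing 20 nM camptothecin, exposed to pin-transferred compounds, and grown at 37 °C for at least 48 hr. Viability was read as ATP luminescence.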
IL1B secr inh: qHTS for Inhibitors of Inflammasome Signaling: IL-1-beta AlphaLISA Primary Screen; AID 743279, 2014; activity change, % at 57.5 µM; THP-1 LPS/ATP IL-1B secretion, AlphaLISA, 16 h; stronger effect = lower value; 360,000 compounds, 4.7% hits; in the data active means activity change below about -50%; inconclusive means mostly about -30% to -49%
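Secreted IL-1B measured by AlphaLISA bead assay after 16 h compound exposure of THP-1 cells; compounds (final up to 57.5 uM) added 1 h before LPS (250 ng/mL) and ATP (1.25 mM) stimulation; lower signal means less secretion.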
HT1080-NT tox: qHTS for induction of synthetic lethality in tumor cells producing 2HG: qHTS for the HT-1080-NT fibrosarcoma cell line. HT-1080-NT fibrosarcoma viability, CellTiter-Glo ATP luminescence, 48 h. Potency, µM (titrated, usually from 46.1 µM), for inactives: at the highest dose activity, negative = less viability, hits mostly cytotoxic. 360,000 compounds, 1.6% hits;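 further: NT is the 2HG producing partner of a matched IDH1 knockdown line; potency means the concentration at half of the fitted maximal effect; 0% = DMSO-treated cells and -100% = media-only wells without cells; nearly all actives have a fitted effect of over 55% in size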
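HT-1080-NT fibrosarcoma cells (2HG-overproducing), 750 cells/well in RPMI with 5% FBS, dosed after 2 h and incubated 48 h at 37C. CellTiter-Glo luminescence normalized to DMSO and no-cell wells; concentration-response curves fitted and classed.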
TDP1 cell noCPT: qHTS for Inhibitors of human tyrosyl-DNA phosphodiesterase 1 (TDP1): qHTS in cells in absence of CPT; Potency, µM (series often up to 46.2 µM), for the others: top-dose activity change, negative = growth inhibition, hits mostly inhibitors; DT40 Tdp1-/- hTDP1 cells, no CPT, ATP luminescence, 48 h; 420,000 compounds, 15% hits; further: potency means the concentration at half of the fitted maximal effect; nearly all actives have a fitted effect of over 55% in size
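DT40 Tdp1-/-;hTDP1 cells, no CPT (DMSO vehicle only), 400 cells/well; compounds pin-transferred; ≥48 hr, 37 °C; CellTiter-Glo 30 min RT dark, luminescence read.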
HT1080 IDH1KD tx: qHTS for induction of synthetic lethality in tumor cells producing 2HG: qHTS for the HT-1080-IDH1KD cell line | HT-1080 IDH1 knockdown viability, ATP luminescence, 48 h | Potency, µM (doses to about 46.1 µM), without a hit: at the top dose activity, negative = toxicity, hits mostly cytotoxic | 360,000 compounds, 2% hits;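 further: potency means the concentration at half of the fitted maximal effect; 0% = DMSO wells and -100% = cell-free medium wells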
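Knockdown cells (IDH1KD HT-1080) received compounds 2 h after plating at 750 cells/well and were kept 48 h at 37 °C in 5% FBS RPMI. A CellTiter-Glo luminescence read gave % activity for curve fitting.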
ELG1 DNA repair: qHTS screen for small molecules that inhibit ELG1-dependent DNA repair in human embryonic kidney (HEK293T) cells expressing luciferase-tagged ELG1; HEK293T ELG1-luciferase reporter, luminescence, 16 h; DNA damage induced by 5-fluorouridine; AID 504467, 2011; Potency, µM (titrated, usually from 46.1 µM), inactives show at the top dose activity change, negative = inhibition, usual class: inhibitors; 330,000 compounds, 2.3% hits; further: potency means the concentration at half of the fitted maximal effect; nearly all actives have a fitted effect of over 55% in size
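Quantitative HTS, concentration-response format. 2,000 cells/well co-treated with 5-fluorouridine and compound, 16 hr in 5% CO2 at 37 °C; ONE-Glo luminescence read after 30 min.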
* = called active by the depositor; ? = inconclusive; nt = no result given; [ ] = dose if it differs, or a comment. This is a sample that favours compounds with a hit; in the whole collection about 19% have one here. Unless noted, the call rests on the fitted dose curve; in most records, active means well fitted curve in the direction sought with a large enough effect; inconclusive means small, poorly fitted or top-dose-only effect, or another doubt; inactive means no such curve, though single readings can be large; an effect the other way counts as inactive or inconclusive. Unless noted, on the % scale 0 is the no-effect control and ±100 the full control effect.

SMILES	TDP1 cell CPT	IL1B secr inh	HT1080-NT tox	TDP1 cell noCPT	HT1080 IDH1KD tx	ELG1 DNA repair
CS(=O)(=O)c1ncc(Cl)c(C(=O)N2CCN(c3cccc(Cl)c3)CC2)n1	1µM*	nt	nt	0.52µM*	nt	nt
CC(C)NC(=O)C1(C)CSCC(=O)N1CC(F)(F)F (configuration not stated)	-3%	-15	17%	10%	19%	nt
CCOn1c(=O)c(-c2cccs2)[n+]([O-])c2ccccc21	-10%	?	-1%	-9%	0%	-5%
CCS(=O)(=O)N1Cc2cc(C(=O)NCC3CC3)nc(-c3cccc(-c4cccnc4)c3)c2[C@@H]1CCO	?	-5	?	26µM*	?	nt
Cc1ccc(N(C(=O)Cn2nnc(-c3ccc(F)cc3)n2)C(C(=O)NC(C)(C)C)c2ccncc2)cc1 (configuration not stated)	-10%	-69*	4%	-21%	22%	-11%
CN(Cc1ccccc1NS(=O)(=O)c1ccc2ccccc2c1)C1CCCCC1	?	12	-21%	21µM*	-21%	-5%
COc1cccc(/C=N/n2nnnc2N)c1OCC#N	12%	7	16%	-5%	17%	nt
CCSc1ccc([C@@H]2[C@H]3C(=O)N(C)C(=O)[C@H]3[C@]3(C(=O)OC)CCCCN23)cc1	?	20	-24%	16µM*	?	-19%
CCCCN(C)C(=O)c1sc(=O)n(CC(=O)c2ccccc2OC)c1C	?	18	20%	?	18%	nt
CC1(C)C2CCC(CN=C(N)CSS(=O)(=O)O)C1C2 (configuration not stated)	?	-58*	-7%	?	-21%	nt
Cc1noc(C)c1COC(=O)CCc1nc2ccccc2s1	-14%	-1	24%	-10%	16%	?
COc1ccc2c(c1)c(=O)c(C(=O)c1ccc(Cl)cc1)cn2CC(=O)Nc1ccc2c(c1)OCO2	1%	nt	nt	-17%	nt	nt
COC(=O)[C@]1(Cc2ccccc2)N[C@H](CN(C)C(=O)Nc2ccc(OC)cc2)[C@@H]2C(=O)N(Cc3ccccc3)C(=O)[C@@H]21	18µM*	-26	-8%	8.2µM*	-13%	-8%
CCN(CC(=O)Nc1ccc(NC(C)=O)cc1)C(=O)/C=C/c1cn(-c2ccccc2)nc1-c1cccs1	?	?	-9%	?	-9%	?
CCc1cccc(CC)c1NC(=O)Cn1nnc2sc3c(c2c1=O)CCCC3	?	nt	nt	8.2µM*	nt	nt
CCOc1ccc(/C=N/NC(=O)c2ccccc2C)cc1CN1CC2CC(C1)c1cccc(=O)n1C2 (configuration not stated)	?	28	9%	23µM*	-12%	-11%
Cc1cccc(C)c1NC(=O)C(c1ccccc1OC(F)(F)F)N1CCN(C)CC1 (configuration not stated)	-28%	-16	-16%	-26%	-5%	nt
O=C1/C(=C/c2ccncc2)SC(=S)N1C1CCCCC1	-12%	8	16%	?	16%	14%
CCOc1cc(N2CCOCC2)c(OCC)cc1NC(=O)COC(=O)c1ccc(OC)c([N+](=O)[O-])c1	15µM*	0	11%	23µM*	17%	nt
CCn1c(=O)n(CC)c2cc(N3CCCC3)c(NC(=O)c3ccccc3F)cc21	18µM*	?	-2%	12µM*	1%	?
O=C1CC(C(=O)N(CC2CCCO2)C(C(=O)NC2CCCCC2)c2ccncc2)CS1 (configuration not stated)	-17%	16	2%	-14%	-4%	14%
CN(Cc1ccccc1N1CCCC1)C(=O)c1cc2cc(Cl)ccc2o1	12µM*	17	0%[9.24 µM]	-15%	-1%	-16%
COc1cccc(CNC(=O)c2cccc(NC(=O)c3nsc4ccccc34)c2)c1	?	nt	nt	21µM*	nt	nt
Cc1ccccc1S(=O)(=O)NC(=O)C1(C)CCN1C(=O)c1ccccc1CCc1ccccc1 (configuration not stated)	6%	-11	1%	-10%	10%	nt
CC(C)Cc1nnc(NC(=O)CCC(=O)N2CCN(c3ccc(F)cc3)CC2)s1	-8%	12	-2%	-17%	-6%	1%
SMILES	TDP1 cell CPT	IL1B secr inh	HT1080-NT tox	TDP1 cell noCPT	HT1080 IDH1KD tx	ELG1 DNA repair
COc1ccc(Nc2nc(OC)nc(N3CCOCC3)n2)cc1	3%	-13	6%	6%	1%	13%
CC1CCCN(CCCNC(=O)CN2C(=O)CSc3ccc(S(=O)(=O)N4CCOCC4)cc32)C1 (configuration not stated)	-12%	-9	11%	8%	5%	1%
COc1ccc([N+](=O)[O-])cc1NC(c1nnc(-c2ccccc2)o1)c1ccccc1F (configuration not stated)	15%	nt	nt	10%	nt	nt
CCC[C@H](CN[C@@H](CNC)[C@H](C)CC)NCCc1cc(C(F)(F)F)cc(C(F)(F)F)c1	12µM*	-100*	?	3.3µM*	?	21µM*
C/C(=N\Nc1nc(C(C)(C)C)cs1)c1ccc(O)cc1	-27%	-11	-6%	18µM*	-6%	?
CCN(CC)c1ccc(C(=O)Nc2ccccc2)cc1[N+](=O)[O-]	-6%	-96*	-8%	?	-18%	?
COc1cc(C(=O)Nc2cccc(NC(=O)c3ccccc3)c2)cc(OC)c1OC	?	?	13%	-28%	9%	?
Cc1ccc(N(C)C(=O)Cn2ncc3c([nH]c4ccccc43)c2=O)cc1C	12µM*	nt	nt	?	nt	nt
Cn1c(-c2cccs2)[n+](C)c2ccccc21	?	7	-3%	18µM*	?	?
Cc1ccc2c(c1)C(=O)C(=O)N2CCCOc1ccccc1	1µM*	0	-2%	2.1µM*	-11%	4%
COc1cc(C(O)c2nc(-c3cc4ccccc4o3)cs2)ccc1F (configuration not stated)	21µM*	-6	?	23µM*	?	nt
Cn1c(C(=O)c2ccncc2)cc2ccccc21	-10%	?	-5%	-25%	-4%	-9%
COc1cc(NC(=O)Nc2nc(C(N)C3CCCCC3)cs2)cc(OC)c1OC (configuration not stated)	16µM*	-6	-77%	23µM*	21µM*	nt
CC(=O)OC/C=C(\C)CCC=C(C)C	?	-11	24%	-11%	0%	-2%
Cc1nc(COc2ccc(C(=O)NCc3ccccc3CN3CCCCC3)cc2)cs1	?	0	-1%	23µM*	1%	?
